Activity calls are given as the source filed them.

The nature of assay [1]: E. coli DRC41 culture turbidity changes, primary screen, E. coli filamentation inducer project, strain DRC41, OD650, 48 h (AID 1152).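 Further: E. coli MC1000 strain DRC41 lacking acrAB efflux pump and sulA.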 The note with it: E. coli DRC41 (acrAB sulA), higher = more signal, called active from +8 up or from −8 down.
Assay [2] in a line: small-molecule binders of probe aLefty1, primary screen, biochemical, small-molecule microarray, 635/667 nm fluorescence (AID 1153).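 Further: score merges spot fluorescence with signal-to-noise ratio from the scanned slide images.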 The note with it: higher = more signal.
Assay [3] in a line: PSAC antagonists in infected red cells, primary screen, cell-based, P. falciparum Indochina, OD700, 1 h (AID 1154). As to conditions: P. falciparum Indochina infected RBC osmotic lysis, higher = more signal, called active from +8 up or from −8 down.
Assay [4] can be described thus: PSAC antagonists in infected red cells, primary screen, cell-based, P. falciparum Indochina, OD700, 2 h (AID 1155).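 Further: lysis reports solute entry through the parasite surface anion channel PSAC; channel blockers reduce lysis of infected cells.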 As to conditions: P. falciparum Indochina infected erythrocytes, osmotic lysis OD700; higher = more signal, called active from +8 up or from −8 down.
Assay [5] is described as follows: osmotic lysis modulators in infected erythrocytes, primary screen, PSAC antagonist project, cell-based, P. falciparum Indochina, OD700, 3 h (AID 1156). The note with it: higher = more signal, called active from +8 up or from −8 down.
Assay [6] is described as follows: PSAC antagonists in infected red cells, primary screen, cell-based, P. falciparum Indochina, OD700, 18 h (AID 1157). As to conditions: P. falciparum Indochina infected erythrocytes, osmotic lysis OD700, 18 h; higher = more signal, called active from +8 up or from −8 down.
Assay [7] in a line: modulators of S6 phosphorylation in cells, primary screen, cell-based, A549, cytoblot, luminescence, serum-stimulated (AID 1158).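 Further: serum-stimulated A549 lung adenocarcinoma cells; signal is phosphorylated S6 detected by cytoblot immunostaining with HRP secondary.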 The note with it: A549 phospho-S6 cytoblot, 5 h, higher = more signal.
Assay [8] addresses NADPH oxidase 2 (Homo sapiens) (UniProt P04839). Description: NOX2-dependent H2O2 signal modulators, primary screen, NOX inhibitor project, cell-based, HEK293-NOX2, PMA-stimulated, Amplex Red fluorescence (AID 1159). Further: test concentration not given here. As to conditions: 45 min, higher = more signal, called active from +8 up or from −8 down.
The target of assay [9] is NADPH oxidase 4 (Homo sapiens) (UniProt Q9NPH5). Description: NOX4-dependent H2O2 signal modulators, primary screen, NOX inhibitor project, cell-based, HEK293-NOX4, tetracycline-induced, Amplex Red fluorescence (AID 1160). The note with it: 45 min, higher = more signal, called active from +8 up or from −8 down.
The target of assay [10] is NADPH oxidase 5 (Homo sapiens) (UniProt Q96PH1). The assay is described as follows: NOX5-dependent H2O2 signal modulators, primary screen, NOX inhibitor project, cell-based, HEK293-NOX5, Amplex Red fluorescence (AID 1161). As to conditions: HEK293-NOX5, ionomycin, 45 min, higher = more signal.
Chain of NADPH oxidase 5 (Homo sapiens) (Q96PH1 whole entry, looked up): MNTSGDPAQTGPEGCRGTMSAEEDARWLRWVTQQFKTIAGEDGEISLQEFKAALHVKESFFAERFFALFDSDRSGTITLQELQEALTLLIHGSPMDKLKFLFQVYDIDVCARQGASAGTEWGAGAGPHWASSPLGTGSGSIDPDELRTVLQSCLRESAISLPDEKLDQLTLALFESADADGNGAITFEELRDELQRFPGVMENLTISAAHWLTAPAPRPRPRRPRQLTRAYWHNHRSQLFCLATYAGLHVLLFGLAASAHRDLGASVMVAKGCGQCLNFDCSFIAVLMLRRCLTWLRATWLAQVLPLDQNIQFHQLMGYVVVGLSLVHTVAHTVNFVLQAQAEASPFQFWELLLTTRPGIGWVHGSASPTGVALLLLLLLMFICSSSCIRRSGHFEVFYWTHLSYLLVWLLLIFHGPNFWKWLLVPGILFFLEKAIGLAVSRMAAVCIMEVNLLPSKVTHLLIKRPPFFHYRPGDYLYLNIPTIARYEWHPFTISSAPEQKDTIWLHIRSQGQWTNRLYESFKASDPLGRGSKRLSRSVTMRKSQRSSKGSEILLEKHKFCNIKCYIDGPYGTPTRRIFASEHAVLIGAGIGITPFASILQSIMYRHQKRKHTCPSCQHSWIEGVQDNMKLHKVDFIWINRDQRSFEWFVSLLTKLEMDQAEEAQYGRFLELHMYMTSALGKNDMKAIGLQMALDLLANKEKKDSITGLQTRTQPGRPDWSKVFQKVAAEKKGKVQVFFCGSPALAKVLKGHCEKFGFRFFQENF

Chain of NADPH oxidase 2 (Homo sapiens) (P04839 whole entry, looked up): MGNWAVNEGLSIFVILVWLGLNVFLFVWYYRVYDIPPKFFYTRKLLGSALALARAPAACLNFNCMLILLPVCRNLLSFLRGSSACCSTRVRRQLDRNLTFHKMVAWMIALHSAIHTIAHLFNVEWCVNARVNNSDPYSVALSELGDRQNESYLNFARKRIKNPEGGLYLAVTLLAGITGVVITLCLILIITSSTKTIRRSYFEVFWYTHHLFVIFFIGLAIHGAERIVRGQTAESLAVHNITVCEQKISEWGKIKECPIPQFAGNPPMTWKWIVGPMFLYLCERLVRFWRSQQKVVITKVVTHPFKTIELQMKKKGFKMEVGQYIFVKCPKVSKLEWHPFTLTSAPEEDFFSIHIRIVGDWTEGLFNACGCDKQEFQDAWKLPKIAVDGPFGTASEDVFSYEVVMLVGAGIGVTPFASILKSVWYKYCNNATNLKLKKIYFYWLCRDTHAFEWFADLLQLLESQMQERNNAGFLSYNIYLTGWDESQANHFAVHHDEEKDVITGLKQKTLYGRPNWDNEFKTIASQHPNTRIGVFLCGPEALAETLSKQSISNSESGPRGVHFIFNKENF
Chain of NADPH oxidase 4 (Homo sapiens) (Q9NPH5 whole entry, looked up): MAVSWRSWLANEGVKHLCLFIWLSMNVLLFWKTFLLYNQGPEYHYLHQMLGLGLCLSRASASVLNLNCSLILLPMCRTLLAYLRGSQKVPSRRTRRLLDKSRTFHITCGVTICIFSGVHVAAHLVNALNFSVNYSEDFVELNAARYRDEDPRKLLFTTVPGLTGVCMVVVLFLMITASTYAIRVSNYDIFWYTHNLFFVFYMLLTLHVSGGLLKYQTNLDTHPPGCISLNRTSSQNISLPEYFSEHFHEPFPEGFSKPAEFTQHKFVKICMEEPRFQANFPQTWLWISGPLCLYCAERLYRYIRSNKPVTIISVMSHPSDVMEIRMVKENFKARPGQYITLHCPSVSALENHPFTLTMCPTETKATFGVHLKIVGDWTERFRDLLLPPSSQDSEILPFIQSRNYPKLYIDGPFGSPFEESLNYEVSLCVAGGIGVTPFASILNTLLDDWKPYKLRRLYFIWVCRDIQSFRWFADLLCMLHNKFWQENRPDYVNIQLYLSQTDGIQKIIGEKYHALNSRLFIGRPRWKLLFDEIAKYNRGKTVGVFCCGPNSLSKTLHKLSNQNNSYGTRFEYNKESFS

`CCCCC(CC)C(O)C1C=CC2C(=O)NC(=O)C2N1Nc1ccccn1` (stereo not given): the z-score in assay [1] was -0.757 (inactive); in assay [3], 1.68 (inactive); in assay [4] it was 0.648 (inactive); in assay [5], 0.186 (inactive); in [6] it was 0.408 (inactive); in assay [7], -0.606. Further, the z-score in [8] was 0.201 (inactive); in [9], -3.35 (inactive); in assay [10] it was -2.14. The molecule further registered a composite z-score in assay [2] of -0.0754.

Take `O=C1c2ccccc2[C@](Cc2ccccc2I)(C(=O)NCC(F)(F)F)[C@H](c2ccc(CO)cc2)N1Cc1ccccc1`: the z-score in assay [1] was 0.131 (inactive); in assay [3], 2.39 (inactive); in [4], 0.111 (inactive); in assay [5], 0.369 (inactive); in assay [6], 0.278 (inactive); in assay [7], -0.261. Further, the z-score in assay [8] is 0.738 (inactive); in assay [9], -0.16 (inactive); in assay [10] it was 1.14. Further, the composite z-score in [2] is -0.229.

As for `CC1C=C(CCCO)C=C(C(=O)OCCS(C)(=O)=O)C(C(=O)OCCS(C)(=O)=O)=CN1Cc1cccc(OC(F)(F)F)c1` (stereo not given), the z-score was -0.311 (inactive) in assay [1]; 1.81 (inactive) in assay [3]; 0.45 (inactive) in [4]; 0.714 (inactive) in assay [5]; 0.283 (inactive) in [6]; 0.402 in assay [7]. Besides, the z-score in assay [8] is -1.97 (inactive); in [9], -0.729 (inactive); in [10], -1.67. The same molecule registered a composite z-score in assay [2] of 0.304.

Turning to `COCCCNC(=O)[C@@]1(Cc2ccccc2I)c2ccccc2C(=O)N(Cc2ccccc2Cl)[C@H]1c1ccc(CO)cc1`, the z-score was 0.437 (inactive) in assay [1]; 5.51 (inactive) in assay [3]; 0.303 (inactive) in [4]; 0.65 (inactive) in assay [5]; 0.13 (inactive) in assay [6]; 0.984 in [7]. Further, the values for the z-score in assay [8], in [9] and in assay [10] were 0.374 (inactive), -0.881 (inactive) and -2.14, respectively. The composite z-score in assay [2] was -0.0346.

For the molecule `C=CCOC(=O)[C@@H]1[C@H]2C(=O)O[C@H](c3ccccc3)[C@H](c3ccccc3)N2[C@H](c2ccc(OCCOC(=O)[C@H]3C[C@H]4C(=O)N[C@@H](Cc5ccccc5)C(=O)N4[C@H]3c3cccc(OCCO)c3)cc2)[C@@]12C(=O)Nc1ccc(I)cc12`, the z-score is -0.804 (inactive) in [1]; 1.94 (inactive) in [3]; 1.79 (inactive) in [4]; -1.66 (inactive) in [5]; 0.619 (inactive) in assay [6]; 0.652 in assay [7]. Besides, the results for the z-score in [8], in [9] and in [10] were 2.21 (inactive), 0.45 (inactive) and 1.98, respectively. Further, in assay [2], the composite z-score is 0.403.

As to `CC(C)C[C@H]1NC(=O)[C@H](C)NC(=O)[C@@]23C(=O)N[C@@H](Cc4ccccc4)C2[C@H](C)[C@@]2(C)O[C@H]2C3/C=C/C/C=C\CNC1=O` (stereo not given in full), the z-score in assay [1] is -1.07 (inactive); in [3], 2.71 (inactive); in assay [4], -0.169 (inactive); in assay [5], 0.137 (inactive); in assay [6], 0.11 (inactive); in assay [7] it was 0.0246. Further, the z-score is -0.232 (inactive) in assay [8], 0.83 (inactive) in [9] and -0.234 in assay [10]. The composite z-score in assay [2] is -0.774.

`Cc1ccccc1C(O)C1C=CC2C(=O)N(Cc3ccccc3)C(=O)C2N1n1cnnc1` (stereo not given): the z-score in [1] is -0.534 (inactive); in assay [3], 1.4 (inactive); in assay [4] it was 1.2 (inactive); in [5] it was 0.341 (inactive); in [6], 0.927 (inactive); in assay [7] it was -0.29. For the same molecule, the z-score was -0.4 (inactive) in [8], 0.1 (inactive) in assay [9] and 0.067 in [10]. This molecule came in with a composite z-score in assay [2] of 0.0722.

Regarding `CCCC[C@H]1OB(O)C[C@H]2C1=C(COc1ccccc1)Cn1c(=O)n(-c3ccccc3)c(=O)n12`, the z-score in [1] was 0.4 (inactive); in assay [3], 2.14 (inactive); in [4] it was 0.0541 (inactive); in assay [5], 0.722 (inactive); in [6], 0.0113 (inactive); in assay [7], 0.279. Moreover, the values for the z-score in assay [8], in assay [9] and in assay [10] were -0.281 (inactive), -0.216 (inactive) and 0.779, respectively. In assay [2], this molecule gave a composite z-score of -0.06.

Consider `COCCOC(=O)N1C(=O)[C@@]2(c3cc(C#CCCO)ccc31)[C@H](C(=O)NC[C@H](O)c1ccccc1)[C@H]1C(=O)O[C@H](c3ccccc3)[C@H](c3ccccc3)N1[C@@H]2c1ccccc1OCCO`, for which the z-score in [1] is -0.0118 (inactive); in [3], 2.52 (inactive); in assay [4] it was 0.963 (inactive); in [5] it was -0.654 (inactive); in assay [6], 0.705 (inactive); in [7], -0.18. For the same molecule, the z-score is 1.54 (inactive) in assay [8], 0.992 (inactive) in [9] and 1.17 in assay [10]. This molecule also returned a composite z-score in [2] of 0.213.

In the case of `NC(=O)NCC#Cc1ccc2c(c1)[C@]1(C(=O)N2)[C@H](c2ccc(OCCO)cc2)N2[C@H](c3ccccc3)[C@H](c3ccccc3)OC(=O)[C@H]2[C@@H]1C(=O)N1CCCCCCC1`, the z-score in assay [1] is -1.89 (inactive); in assay [3], 4.46 (inactive); in assay [4], 1.05 (inactive); in [5] it was 0.323 (inactive); in assay [6], 0.565 (inactive); in assay [7], -0.0231. For the same molecule, the z-score in [8] was 1.9 (inactive); in assay [9], 1.15 (inactive); in [10] it was 0.333. For the same molecule, the composite z-score in assay [2] came to 2.86.

As for `CCOC(=O)C1=CC[C@@H](c2ccc(N(CC)CC)cc2)N(S(=O)(=O)c2ccc(C)cc2)[C@H]1c1ccc([N+](=O)[O-])cc1`, the z-score was -1.24 (inactive) in assay [1]; 1.66 (inactive) in assay [3]; 0.86 (inactive) in assay [4]; 0.723 (inactive) in [5]; 0.779 (inactive) in assay [6]; -0.779 in assay [7]. For the same molecule, the figures for the z-score in assay [8], in [9] and in assay [10] were 0.599 (inactive), -1.37 (inactive) and -0.131, respectively. For the same molecule, the composite z-score in [2] turned out to be 0.437.

With `CC(C)C[C@@H]1NC(=O)[C@@]23C(=O)N[C@@H](Cc4ccccc4)C2[C@H](C)[C@@]2(C)O[C@H]2C3/C=C/C/C=C\CNC(=O)[C@@H]2CCCN2C1=O` (stereo not given in full), the z-score was -0.797 (inactive) in [1]; 0.918 (inactive) in assay [3]; 0.182 (inactive) in [4]; -0.551 (inactive) in assay [5]; 0.01 (inactive) in [6]; 0.226 in [7]. Besides, the z-score in [8] was 0.593 (inactive); in assay [9] it was 1.14 (inactive); in assay [10], 0.579. The molecule further displayed a composite z-score in assay [2] of -0.234.

The record behind these values is PubChem BioAssay.
